This note sets out measurements from PubChem BioAssay (NCI).

SMILES strings stand for the structures. Where “and” joins values, the source holds several entries; their conditions need not be identical. Identical values can stand only once. This is part of a sample that, as a whole, favours compounds with a hit. Of some 83,000 tested, about 20% had one in any assay.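 A percent growth of 40 corresponds to 60% growth inhibition; 0 means no net growth; -100 means all cells died. Active threshold: below 10.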 Unmarked numbers belong to inactive results. Calls of active or inactive are those of the source.

The assay relates to TK-10 renal. Description: NCI-60 one-dose screen, 48 h (100 = growth as untreated, 0 = no growth, -100 = all killed). To be noted: 10 µM unless noted.
`Cc1cc(Br)ccc1-n1cc(C#N)c(N)c1C(=O)c1ccc(Br)cc1`: the growth is 87%. The same measure for `CCCCCCN1C=C/C(=C\C(=O)n2ccc3ccccc32)c2ccccc21`: 114%. Consider `Cc1ccc(CSC2=C(Cl)CN(c3ccc(Cl)cc3)C2=O)cc1`, for which the growth is 115%. With `Clc1ccc(CSc2nnc(-c3ccc(Cl)cc3)n2-c2ccccc2)cc1`, the growth was 93.3%. In the case of `NS(=O)(=O)c1ccc(CCn2c(-c3ccc(C(=O)O)cc3)nc(-c3ccccc3)c2-c2ccccc2)cc1`, the growth is 102%. For the compound `CC(=C(c1ccc(OCCCN(C)C)cc1)c1ccc(OCCCN(C)C)cc1)c1ccc(Cl)cc1`, the growth is 96.5%. In the case of `CC[C@]12CC(C(=O)OC)=C3Nc4ccccc4[C@@]34CCN(C14)[C@@H]1c3cc4c(cc3O[C@@H]1[C@H]2O)NC1=C(C(=O)OC)C[C@@]2(CC)C3N(CC[C@@]143)C[C@H]1O[C@H]12` (some centres not stated), the growth was 6.66% (active). `Cc1ccc(-c2csc(N/N=C/c3cccs3)n2)cc1`: the growth is 151%. Consider `CN1CCC[C@]2(C)[C@H]3CC[C@@H]4[C@@H]5[C@H]6OC[C@@]5(CCC6(C)C)CC[C@@]4(C)[C@]3(C)CC[C@H]2C1(C)C`, for which the growth was 108%.

`O=S(=O)(Oc1ccc(-c2cn3ccoc3n2)cc1)c1cccc(C(F)(F)F)c1`: the growth is 85.4%.

On to `CC(Nc1c(C#N)cnc2ccc(-c3cncc(-c4n[nH]c(=O)o4)c3)cc12)c1ccccc1` (configuration not stated), for which the growth is -23.8% (active). With `C#CCN(C)CCCOc1ccc(NC(=O)CCCCCCCCC(=O)NO)cc1Cl`, the growth is 63.1%. Take `CCCc1cc2cc(-n3nc(CC)c4c3CC(C)(C)CC4=O)cc(NC3CCC(O)CC3)c2c(=O)[nH]1` (configuration not stated): the growth is 0.71% (active).

For `O=C(CN1CCN(c2cc(=O)[nH]c3ccc(F)cc23)CC1)N(c1ccccc1)c1ccccc1`, the growth is 98.7%. Regarding `CN1CCN(c2ccc(Nc3nc(NCCCNS(=O)(=O)c4cccc(F)c4)c4sccc4n3)cc2)CC1`, the growth is 91.6%. Take `COc1ccc(C(=NNS(=O)(=O)c2ccc(C)cc2)c2ccccc2)cc1OC`: the growth is 96.6%. For the compound `COc1ccc(/C=N/NC(=O)c2c(N)nn(C)c2Nc2ccccc2)cc1Oc1ccccc1`, the growth is 102%. For the compound `Cc1cc(NS(=O)(=O)c2ccc(NC(=O)CSc3nc4ccccc4c(=O)n3-c3ccccc3)cc2)no1`, the growth is 108%.

As to `CC(C)NC(=O)c1cc(-c2ccc(NC(=O)Nc3ccc(F)c(C(F)(F)F)c3)cc2)nc2cccnc12`, the growth is 96.6%. Take `CCOC(=O)c1cccnc1Nc1ccc(NC(=O)Nc2ccc(Cl)c(C(F)(F)F)c2)cc1`: the growth is 40.3%. For `O=C(CSc1nc2ccccc2c(=O)n1-c1ccc(S(=O)(=O)Nc2ccc(Cl)nn2)cc1)Nc1ccc(S(=O)(=O)Nc2ccc(Cl)nn2)cc1`, the growth is 106%.

As to `COc1cc(-c2nc(-c3ccccc3)[nH]c2-c2ccnc(NCCCNS(=O)(=O)c3ccc(C(F)(F)F)cc3)n2)ccc1Cl`, the growth was 79.1% and 61.2%. On to `Cc1csc(/N=C(N)/N=C(\N)c2cccc(C#N)c2)n1`, for which the growth was 168%. As for `CC[C@]12C=CCN3CC[C@]4(C(=C(C(=O)OC)C1)Nc1cc5c(cc14)[C@@H]1[C@H](O5)[C@@H](O)[C@@]4(CC)CC(C(=O)OC)=C5Nc6cc(O)ccc6[C@@]56CCN1C46)C32` (some centres not stated), the growth is -9.16% (active).

Take `COc1ccc(OC)c(CCn2cncc2-c2c[nH]c3ccc(Cl)cc23)c1`: the growth is 50.7%. Regarding `Cc1ccc(-c2cc3nc(C(Cl)Cl)nc(-c4ccc(S(=O)(=O)N(C)C)cc4)n3n2)cc1`, the growth is 107%. With `CC1=C(C)C(=O)C(Nc2cccc(C(=O)OC(C)(C)C)c2)=C(Cl)C1=O` the figure was 116%; with `COC(=O)c1ccc(NC2=C(Cl)C(=O)C(C)=C(C)C2=O)cc1`, 112%. For `CN(C)c1ccc(/C=N/Nc2nc(N/N=C/c3ccc(N(C)C)cc3)nc(N3CCCCC3)n2)cc1`, the growth is 118%. For `OCC(Nc1ncnc2ccc(-c3cnc4cnccn34)cc12)c1ccccc1` (configuration not stated), the growth was 40%.

For `COc1ccc(-c2cc(-c3ccc(N4CCOCC4)cc3)n3c(n2)nc2ccccc23)cc1OC`, the growth is 98.8%. With `CCOC(=O)c1c(NC(=O)c2cccc(C(F)(F)F)c2)sc2c1CCC(=O)C2` the figure was 54.9%; with `CN1CCN(c2ccc(Nc3nc(NCCCNS(=O)(=O)c4ccc(Cl)cc4)c4sccc4n3)cc2)CC1`, 9.93% (active). `CCOC(=O)C(=O)Nc1ccc2c(ccn2C(=O)c2cccc(F)c2)c1`: the growth is 97.6%. With `CCOc1cccc(/C(N)=N/C(N)=N/c2nc3ccccc3s2)c1` the figure was 135%. As for `CN1CCN(c2ccc(Nc3nc(NCCCNS(=O)(=O)c4ccc(C(F)(F)F)cc4)c4sccc4n3)cc2)CC1`, the growth was -34.4% (active). Turning to `Cc1ccc2c(n1)C(=O)C(Cl)=C(Nc1cccc(C(F)(F)F)c1)C2=O`, the growth was 127%.
